Laboratory results: PubChem BioAssay AID1159580 (chemical genetic matrix, 2015)
The campaign covered roughly 5,500 compounds. About 2,000 (36%) were called active. Inconclusive results (about 18%) are left out. The list shows a part of the results. Values without a mark were called inactive. No stated cut-off is given here; in the data, active means normalized growth mostly below about 0.91 (no sharp cut-off); inconclusive means no clear call, values can overlap the other calls; inactive means mostly above about 0.92.

Experiment: chemical genetic growth profiling, strain panel (AID 1159580);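 further: tested at 20 µM; growth read once vehicle control cultures reached saturation at 30 °C; 1 = growth at the plate median or of vehicle wells; lower values mean less growth of the strain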
Conditions: S. cerevisiae deletion strains, growth OD
[1] = locus YDL101C, strain DUN1, hits give low values
[2] = locus YHR030C, strain SLT2, hits give low values

**Q.** Which normalized growth (locus YAL013W, strain DEP1, hits give low values) does the source give for `COC(=O)c1ccc(S(=O)(=O)N2CCC(C(N)=O)CC2)n1C` here?
**A.** The normalized growth was 0.97.

**Q.** And the normalized growth (locus YBR229C, strain ROT2, hits give low values)?
**A.** The normalized growth was 1.

**Q.** And the normalized growth (locus YCL061C, strain MRC1, hits give low values)?
**A.** The normalized growth was 0.99.

**Q.** What about the normalized growth [1] of the same molecule?
**A.** Its normalized growth is 0.97.

**Q.** And the normalized growth (locus YDL134C, strain PPH21, hits give low values)?
**A.** The normalized growth was 1.03.

**Q.** What about the normalized growth (locus YDR150W, strain NUM1, hits give low values) of the same molecule?
**A.** The normalized growth was 0.881.

**Q.** And the normalized growth (locus YEL061C, strain CIN8, hits give low values)?
**A.** The normalized growth was 1.02.

**Q.** What about the normalized growth (locus YGR078C, strain PAC10, hits give low values) of the same molecule?
**A.** The normalized growth was 0.989.

**Q.** And the normalized growth (locus YGR229C, strain SMI1, hits give low values)?
**A.** The normalized growth was 1.

**Q.** What about the normalized growth [2] of the same molecule?
**A.** Its normalized growth is 1.05.

**Q.** And the normalized growth (locus YHR087W, strain rtc3, hits give low values)?
**A.** Its normalized growth is 0.993.

**Q.** What about the normalized growth (locus YJR043C, strain POL32, hits give low values) of the same molecule?
**A.** Its normalized growth is 0.983.

**Q.** And the normalized growth (locus YJR075W, strain HOC1, hits give low values)?
**A.** The normalized growth was 0.988.

**Q.** And the normalized growth (locus YKL190W, strain CNB1, hits give low values)?
**A.** Its normalized growth is 1.02.

**Q.** What about the normalized growth (locus YLR039C, strain RIC1, hits give low values) of the same molecule?
**A.** The normalized growth was 1.01.

**Q.** And the normalized growth (locus YLR058C, strain SHM2 (second series), hits give low values)?
**A.** The normalized growth was 0.991.

**Q.** And the normalized growth (locus YLR085C, strain ARP6, hits give low values)?
**A.** The normalized growth was 1.06.

**Q.** And the normalized growth (locus YLR262C, strain YPT6, hits give low values)?
**A.** Its normalized growth is 1.03.

**Q.** What about the normalized growth (locus YML094W, strain GIM5, hits give low values) of the same molecule?
**A.** The normalized growth was 0.999.

**Q.** What about the normalized growth (locus YMR219W, strain ESC1, hits give low values) of the same molecule?
**A.** Its normalized growth is 0.99.

**Q.** What about the normalized growth (locus YMR263W, strain SAP30, hits give low values) of the same molecule?
**A.** Its normalized growth is 0.981.

**Q.** What about the normalized growth (locus YMR307W, strain GAS1, hits give low values) of the same molecule?
**A.** The normalized growth was 1.05.

**Q.** What about the normalized growth (locus YNL153C, strain GIM3, hits give low values) of the same molecule?
**A.** The normalized growth was 1.01.

**Q.** What about the normalized growth (locus YNL298W, strain CLA4 (second series), hits give low values) of the same molecule?
**A.** The normalized growth was 1.06.

**Q.** And the normalized growth (locus YNL322C, strain KRE1, hits give low values)?
**A.** The normalized growth was 1.

**Q.** What about the normalized growth (locus YNR030W, strain Alg12, hits give low values) of the same molecule?
**A.** The normalized growth was 1.04.

**Q.** What about the normalized growth (locus YPL055C, strain LGE1, hits give low values) of the same molecule?
**A.** The normalized growth was 0.852.

**Q.** What about the normalized growth (locus YPL241C, strain CIN2, hits give low values) of the same molecule?
**A.** The normalized growth was 1.02.

**Q.** What about the normalized growth (locus YPR135W, strain CTF4, hits give low values) of the same molecule?
**A.** The normalized growth was 1.

**Q.** What does the source list for `CCOC(=O)/C(C#N)=C(\Nc1ccc(C(=O)OCC)cc1)SC`?
**A.** normalized growth (locus YAR019C, strain CDC15, hits give low values): 0.982; normalized growth (locus YBL105C, strain PKC1, hits give low values): 0.977; normalized growth (locus YBR135W, strain CKS1, hits give low values): 0.98; normalized growth (locus YBR136W, strain MEC1, hits give low values): 0.974; normalized growth (locus YBR160W, strain CDC28, hits give low values): 0.98; normalized growth (locus YDL017W, strain CDC7, hits give low values): 0.978; normalized growth (locus YDL028C, strain MPS1, hits give low values): 0.984; normalized growth [1]: 0.977; normalized growth (locus YDL108W, strain KIN28, hits give low values): 0.972; normalized growth (locus YDL132W, strain cdc53, hits give low values): 0.981; normalized growth (locus YDL214C, strain PRR2, hits give low values): 0.929; normalized growth (locus YDR052C, strain DBF4, hits give low values): 0.983; normalized growth (locus YDR054C, strain cdc34, hits give low values): 0.984; normalized growth (locus YDR226W, strain ADK1, hits give low values): 0.979; normalized growth (locus YDR477W, strain SNF1, hits give low values): 0.954; normalized growth (locus YER123W, strain YCK3, hits give low values): 0.91; normalized growth (locus YER133W, strain GLC7, hits give low values): 0.945; normalized growth (locus YFL009W, strain cdc4, hits give low values): 0.978; normalized growth (locus YFL029C, strain CAK1, hits give low values): 0.982; normalized growth (locus YFR003C, strain YPI1, hits give low values): 0.977; normalized growth (locus YFR019W, strain FAB1, hits give low values): 0.968; normalized growth (locus YFR028C, strain CDC14, hits give low values): 0.979; normalized growth (locus YGR040W, strain KSS1, hits give low values): 0.946; normalized growth (locus YGR052W, strain FMP48, hits give low values): 0.959; normalized growth (locus YGR092W, strain DBF2, hits give low values): 0.947; normalized growth [2]: 0.815 (active); normalized growth (locus YHR079C, strain IRE1, hits give low values): 0.841; normalized growth (locus YHR082C, strain KSP1, hits give low values): 0.998; normalized growth (locus YHR205W, strain SCH9, hits give low values): 0.872; normalized growth (locus YIL147C, strain SLN1, hits give low values): 0.98; normalized growth (locus YJL095W, strain BCK1, hits give low values): 0.934; normalized growth (locus YJL128C, strain PBS2, hits give low values): 0.913; normalized growth (locus YJL157C, strain FAR1, hits give low values): 0.945; normalized growth (locus YJR016C, strain ILV3, hits give low values): 0.99; normalized growth (locus YJR066W, strain TOR1 (second series), hits give low values): 0.941; normalized growth (locus YJR066W, strain TOR1, hits give low values): 0.985; normalized growth (locus YKL048C, strain ELM1, hits give low values): 0.921; normalized growth (locus YKL067W, strain YNK1, hits give low values): 0.928; normalized growth (locus YKL101W, strain HSL1, hits give low values): 0.908; normalized growth (locus YKL193C, strain SDS22, hits give low values): 0.984; normalized growth (locus YKL203C, strain TOR2, hits give low values): 0.977; normalized growth (locus YLR113W, strain HOG1, hits give low values): 0.706 (active); normalized growth (locus YLR133W, strain CKI1, hits give low values): 0.953; normalized growth (locus YLR403W, strain SFP1, hits give low values): 0.954; normalized growth (locus YML070W, strain DAK1, hits give low values): 0.909; normalized growth (locus YMR001C, strain CDC5, hits give low values): 0.981; normalized growth (locus YMR205C, strain PFK2 (second series), hits give low values): 0.949; normalized growth (locus YMR277W, strain FCP1, hits give low values): 0.983; normalized growth (locus YNL006W, strain LST8, hits give low values): 0.98; normalized growth (locus YNL020C, strain ARK1, hits give low values): 0.944; normalized growth (locus YNL161W, strain CBK1, hits give low values): 0.978; normalized growth (locus YNL183C, strain NPR1, hits give low values): 0.948; normalized growth (locus YNL207W, strain RIO2, hits give low values): 0.975; normalized growth (locus YNL222W, strain SSU72, hits give low values): 0.982; normalized growth (locus YNL307C, strain MCK1 (second series), hits give low values): 0.931; normalized growth (locus YOL078W, strain AVO1, hits give low values): 0.994; normalized growth (locus YOL136C, strain PFK27, hits give low values): 0.912; normalized growth (locus YOR061W, strain CKA2, hits give low values): 0.949; normalized growth (locus YOR119C, strain RIO1, hits give low values): 1.02; normalized growth (locus YOR231W, strain MKK1, hits give low values): 0.864; normalized growth (locus YOR329C, strain SCD5, hits give low values): 0.98; normalized growth (locus YPL031C, strain PHO85, hits give low values): 0.957; normalized growth (locus YPL153C, strain RAD53, hits give low values): 0.954; normalized growth (locus YPL204W, strain HRR25, hits give low values): 0.948; normalized growth (locus YPL209C, strain IPL1, hits give low values): 0.982; normalized growth (locus YPL256C, strain CLN2, hits give low values): 0.751 (active); normalized growth (locus YPR025C, strain CCL1, hits give low values): 0.979; normalized growth (locus YPR106W, strain ISR1, hits give low values): 0.978; normalized growth (locus YPR111W, strain DBF20, hits give low values): 0.947; normalized growth (strain NNK1, hits give low values): 0.959; normalized growth (strain TSCII, hits give low values): 0.984
